# Test results: PubChem BioAssay (NCI)
# Several values for one entry are separate records, joined by “and”; a condition that tells them apart may be missing. Equal values may be shown once. Compounds without any hit were thinned out: in the full panel of roughly 79,000, 15% have a hit. Values without a mark were called inactive. Activity calls are given as the source filed them. Cut-off read from the data, not from the text of the source: active = growth inhibition above about 70%; inactive = the rest.
# Tests used:
# [1] = NCI Yeast Anticancer Drug Screen. Data for the rad50 strain (AID 155);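 note: 0% = growth of vehicle-only cultures of the same strain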; details: S. cerevisiae rad50 strain growth inhibition; at 50.0 µM; hits give high values
# Procedure, shortened: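 Relative growth inhibition (compound vs vehicle) was measured in yeast with a defined repair-gene alteration.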
# [2] = NCI Yeast Anticancer Drug Screen. Data for the mec2-1 strain (AID 157); details: S. cerevisiae mec2-1 strain, at 50.0 µM, hits give high values
# Procedure, shortened: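 mec2-1 yeast strain, carrying an alteration in DNA damage repair or cell cycle control, was exposed to compounds; growth inhibition was measured relative to vehicle-treated controls.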
# [3] = NCI Yeast Anticancer Drug Screen. Data for the sgs1 mgt1 strain (AID 161);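 note: 0% = growth of cultures given vehicle only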; details: S. cerevisiae sgs1 mgt1 strain, at 50.0 µM, hits give high values
# Procedure, shortened: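 Percent growth inhibition was derived by comparing compound-exposed mutant yeast with vehicle-exposed cultures. The strain carries alterations in DNA damage repair.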
# [4] = NCI Yeast Anticancer Drug Screen. Data for the cln2 rad14 strain (AID 165);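 note: 0% = growth equal to vehicle treated cultures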; details: S. cerevisiae cln2 rad14 strain, at 50.0 µM, hits give high values
# Procedure, shortened: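 Yeast carrying cln2 and rad14 alterations (cell cycle control and DNA damage repair) were exposed to compounds. Growth inhibition was measured against vehicle-treated controls.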
# [5] = NCI Yeast Anticancer Drug Screen. Data for the bub3 strain (AID 167); details: S. cerevisiae bub3 mutant strain, at 50.0 µM, hits give high values
# Procedure, shortened: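 Screening used yeast with an engineered genetic alteration affecting cell cycle control. Compound-exposed cultures were compared with vehicle cultures, and reduced growth was taken as inhibition.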
# [6] = NCI Yeast Anticancer Drug Screen. Data for the mlh1 rad18 strain (AID 175); details: S. cerevisiae mlh1 rad18 strain growth inhibition; at 50.0 µM; hits give high values
# Procedure, shortened: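 Growth inhibition of the yeast strain was measured after compound exposure and expressed relative to vehicle-treated controls. The strain carries defined defects in DNA damage repair.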
SMILES,growth inhibition [1],growth inhibition [2],growth inhibition [3],growth inhibition [4],growth inhibition [5],growth inhibition [6]
CN(C)CCc1ccc(O)cc1,3.9% and -2.85%,4.2% and 2.8%,10.1% and -3.15%,5.55% and -16.4%,2.85% and -2.9%,-0.85% and 4.85%
NC(Cc1ccc(N(CCCl)Cc2ccccc2)cc1)C(=O)O (stereo not given),10.1%,-13.2%,2%,-3.85%,-29.2%,-31.5%
CCOP(=O)(N=S=O)OCC,5.75%,-13.5%,-4.05%,-28.2%,7.95%,-2.2%
C/C=C/C1(CCCC)C(=O)NC(=O)NC1=O,9.8%,3.35%,4.15%,8.75%,-2.6%,-20.8%
COP(=O)(CC(=O)CCCCC1OCCO1)OC,2.25%,0%,1.3%,-22.8%,-5.3%,-4.85%
S=c1[nH]c2ccccc2[nH]1.[Zn+2],13.2%,10.3%,18.2%,10.2%,-21.4%,-5.35%
ClCCCBr,29.2%,-7.35%,-10.8%,13.3%,24.4%,21.9%
O=C(O)C(=O)O.[Ru].c1cnc2c(c1)ccc1cccnc12.c1cnc2c(c1)ccc1cccnc12,25.1%,-10.9%,2.95%,5.45%,-2.2%,5.25%
O=C(Nc1cccc(Cl)c1)OCC(Cl)(Cl)Cl,99.6% (active),99.8% (active),99.4% (active),99.8% (active),99.3% (active),99.7% (active)
O=[N+]([O-])c1ccc(C2C3C(c4ccccc4)=NCCCN32)cc1 (stereo not given),-0.2%,12.2%,-8%,-15.2%,-12.2%,-14.7%
C=C1CC/C=C(/C)C(=O)C(OC(C)=O)C2C1CC2(C)C (stereo not given),78% (active),83.6% (active),81.2% (active),70.7% (active),86.2% (active),81.4% (active)
O=C1NC(=O)C(F)C(O)N1 (stereo not given),-22.8%,-17.8%,-6.15%,-14.8%,16.1%,-8.2%
CCCCN(CCCC)CC(=O)c1ccc(Br)cc1,7.05%,2.5%,20.2%,-24.4%,18%,27.6%
O=NN(O)c1ccccc1.O=NN(O)c1ccccc1.[Mn+2],4.85%,0.15%,13.1%,-46.5%,-4.3%,3.85%
CCCCC(CC)C(=O)NC(N)=O (stereo not given),6.7%,-20.1%,-5.35%,-22.4%,-12.2%,4.1%
CCC1(c2ccccc2)C(=O)N(C)C(=O)N(CCCl)C1=O (stereo not given),12.5%,8.15%,-0.8%,-34.5%,22.3%,3.85%
CCOC(=O)CC(=Nc1cc(C)on1)N(CC)CC,0.95%,-19.2%,6.3%,9.95%,-9.75%,-17.1%
Cc1ccc2n[se]nc2c1,11.6%,-15.4%,-16.8%,-0.3%,-15.1%,-8.15%
COc1cc(CC(C)N)ccc1O (stereo not given),7.9%,-9.4%,-14.2%,-46.4%,21.6%,-18.4%
N#CNc1nnnn1-c1ccccc1 (tested in a mixture with another compound),7.7%,9.35%,0.55%,44.4%,11.8%,-16.9%

SMILES,growth inhibition [1],growth inhibition [2],growth inhibition [3],growth inhibition [4],growth inhibition [5],growth inhibition [6]
OCC(Br)(Br)Br,44.4%,-4.3%,19.5%,3.7%,-2.55%,27.9%
[N-]=[N+]=Nc1nc2ccccc2c(N=[N+]=[N-])c1Cl,6.85%,-6.7%,5.6%,31.9%,5.45%,9.45%
COC1CC(OC2OC(CO)C(O)C(O)C2O)/C(=C\C#N)C(O)C1OC (stereo not given),1.95%,-3.05%,1.8%,9.25%,2.35%,-58.2%
CC(NC(=O)C(c1ccccc1)c1ccccc1)C(=O)O (stereo not given),2.35%,12.6%,-1.5%,-17.2%,1.4%,14.9%
O=C(O)CN(CCN(CC(=O)O)CC(=O)O)CC(=O)O.[Co+2],0.25%,-3.85%,13.2%,19.1%,16.4%,7.45%
Cc1c(OCC(=O)N/N=C/c2ccc(N(CCCl)CCCl)cc2)ccc2c(=O)c3ccccc3oc12,-1.95%,-10.3%,-3.15%,-15.5%,13.8%,-8.35%
CC(=O)NC(Cc1ccc(N(CCCl)CCCl)cc1)C(=O)NC(CC(C)C)C(=O)O (stereo not given),2.85%,22.6%,-4.15%,5.75%,2.7%,21.7%
CN(C)CCNC(=O)c1cc(COC(=O)N(CCCl)CCCl)ccc1[N+](=O)[O-],38.2%,36.9%,56.1%,28.1%,35.8%,56.8%
COC(=O)C1C(=O)CC2N(C)C1C(C)(C)C2(C)C (stereo not given),47.9%,21.4%,60.6%,4.8%,38.4%,56.1%
CCOP1(=S)NNP(=S)(OCC)NN1 (stereo not given),-2.75%,-11.5%,-3.75%,18.4%,10.2%,8.85%
CS/C([S-])=N/N=C(C)C.CS/C([S-])=N/N=C(C)C.[Pt+2],9.1%,1.45%,0.7%,-41.3%,-0.8%,-9.9%
[CH3][Sb]1([Cl])[CH2]CC[CH2]1,0.2%,26.1%,-5.6%,-3.1%,32.5%,27%
Oc1ccc2ccccc2c1N=Nc1ccccc1,-10.8% and 10.3%,-6.5% and -18.8%,-12.6% and -7.95%,-21.9% and -9.7%,0.9% and -18.4%,3.1% and 2.3%
N#CS.N=C=S.N=C=S.[Cu+2].[NH2-].[NH2-].[NH2-].[NH2-].c1ccc2ncccc2c1,-10.4%,-16.6%,-24.2%,26.2%,-9.6%,-12.5%
Cc1nnc2n1-c1ccccc1C(=S)N1CSCC21 (stereo not given),-22%,-0.25%,-24.7%,8.15%,-6.7%,-0.45%
S=C(SSC(=S)N(Cc1ccccc1)Cc1ccccc1)N(Cc1ccccc1)Cc1ccccc1,-1.7%,11.6%,2.95%,-14.3%,-20.6%,12%
[Cl][Tl],-4.7%,5.2%,9.5%,-11.3%,-41%,-37.5%
O=Cc1ccccc1O.[Pr],29.1%,-24.4%,37%,8.4%,24.4%,28.6%
O=C(O)COc1nc(Cl)c(Cl)cc1Cl,3.3%,6%,12.5%,-1.75%,15.6%,1.15%
O=C1C2CCN(CC2)C1Cc1ccccc1 (stereo not given),-10.2% and -4.55%,1.95% and 2.95%,-8.7% and 4.4%,-4.3% and -0.15%,-18.3% and -2.8%,-15.4% and 2.95%
